Screens from PubChem.
Sampled rows, rich in hits. Any-hit rate of the full collection: about 1.3%.
NR5A2 inv ag = suppresses constitutive activity of human LRH-1; AID 602396; inhibition, % at 3.6 µM; 0.13% of 360,000 active; O00482; HEK293T StAR-luciferase reporter, LRH-1 transfected, 24 h;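 active means inhibition above the mean inhibition of all tested compounds plus 3 SD, cut at about 73% in these data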
SRC3 inh = human NCOA3 inhibition. 0.17% of 360,000 active. inhibition, % at 3.6 µM. HEK293 GAL4-SRC3 luciferase reporter, luminescence. Q9Y6Q9. AID 588352;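 active means inhibition above a per-campaign cutoff, the mean of all compounds plus 3 SD, cut at about 60% in these data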;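 further: higher means less SRC3-driven luciferase light from the GAL4 reporter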
NCOA1 inh = inhibitors of human steroid receptor coactivator 1 (SRC1). HEK293 GAL4-SRC1 luciferase reporter, luminescence. inhibition, % at 3.6 µM. Q15788. AID 588354. 0.12% of 360,000 active;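 active means inhibition above the campaign mean plus 3 SD, with each screening campaign given its own cutoff, cut at about 60% in these data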
COUP-TFII inh = inhibitors of human COUP-TFII (NR2F2). HEK293T NGFI-A luciferase reporter, luminescence. inhibition, % at 8.6 µM. AID 686940. P24468. 0.7% of 370,000 active;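 active means inhibition above a per-plate cutoff, mean inhibition of test wells between control levels plus 3 SD, cut at about 38% in these data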;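 further: cells cotransfected with COUP-TFII expression vector driving the NGFI-A reporter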
Target sequence (P24468 whole entry, looked up): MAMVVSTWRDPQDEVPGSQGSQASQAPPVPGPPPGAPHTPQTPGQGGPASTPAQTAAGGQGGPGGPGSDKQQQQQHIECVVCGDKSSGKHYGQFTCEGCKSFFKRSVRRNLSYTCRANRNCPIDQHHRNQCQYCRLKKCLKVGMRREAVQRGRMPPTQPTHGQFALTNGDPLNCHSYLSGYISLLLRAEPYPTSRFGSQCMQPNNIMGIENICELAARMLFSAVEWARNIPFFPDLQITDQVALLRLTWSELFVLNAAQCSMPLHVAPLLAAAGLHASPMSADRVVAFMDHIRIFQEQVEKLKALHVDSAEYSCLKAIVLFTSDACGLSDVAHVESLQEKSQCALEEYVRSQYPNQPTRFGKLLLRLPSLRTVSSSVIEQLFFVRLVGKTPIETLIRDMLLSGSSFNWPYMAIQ
Gli-Sufu block = antagonists of Gli-Sufu signaling | inhibition, % at 5 µM | 0.74% of 340,000 active | Sufu-KO-LIGHT fibroblasts, Gli luciferase reporter luminescence | AID 588413;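 active means inhibition above about 55%, limit read from the data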
SRC2 inh = inhibits human steroid receptor coactivator 2; Q15596; HEK293 GAL4-SRC2 luciferase reporter, luminescence; inhibition, % at 9 µM; 0.17% of 370,000 active; AID 651957;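 active means inhibition above the mean inhibition of all tested compounds plus 3 SD, set per campaign, cut at about 52% in these data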
Gal4-VP16 ctr = VP16 inhibition counter-screen for COUP-TFII; inhibition, % at 8.5 µM; 25% of 2,500 active; HEK293 Gal4-VP16 luciferase reporter, luminescence; AID 687007; shares compounds with COUP-TFII inh; in the data active means inhibition above about 13%
COUP-TFII conf = confirmation of human COUP-TFII (NR2F2) inhibitors; shares compounds with COUP-TFII inh; HEK293 NGFI-A luciferase reporter, luminescence; inhibition, % at 8.5 µM; 45% of 2,500 active;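 active means mean inhibition over three repeats above a set limit taken from the earlier primary screen, cut at about 38% in these data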
Each line names hits and unclear results; the compound was inactive in the other large screens (follow-up assays come after a bar, where shown).

c1ccc(CN2CCC(CNc3ncnc4ccccc34)C2)cc1 (stereo not drawn)	COUP-TFII inh 41 | Gal4-VP16 ctr inactive | COUP-TFII conf inactive
CCCCNc1c(-c2ccc(OC)c(Sc3ccc(OC)cc3)c2)nc2cnccn12	none
O=C(NCc1cccnc1)/C(=C/c1ccc(-c2ccc(Cl)cc2)o1)S(=O)(=O)c1ccccc1	SRC3 inh 67.7, COUP-TFII inh 49.0, SRC2 inh 65.5 | Gal4-VP16 ctr 45.1 | COUP-TFII conf 44.0
CN(C)C(=O)c1ccc(NC(=O)c2cccc(S(=O)(=O)N3CCCc4ccccc43)c2)cc1	COUP-TFII inh 39 | Gal4-VP16 ctr inactive | COUP-TFII conf inactive
CCCCc1ccc(N/C(N)=N/c2nc(C)cc(C)n2)cc1	COUP-TFII inh 49 | Gal4-VP16 ctr 29 | COUP-TFII conf 56
N=c1c(C(=O)NC2CCCC2)cc2c(=O)n3ccccc3nc2n1CC1CCCO1 (stereo not drawn)	none
COc1cc(NC(=O)c2cccs2)c(C(=O)OCC(=O)c2cc(C)n(-c3ccccc3)c2C)cc1OC	COUP-TFII inh 64.6, SRC2 inh 56.8 | Gal4-VP16 ctr 18.2 | COUP-TFII conf inactive
COc1ccc(S[C@]2(C(=O)N3CCCC3)CC(=O)N(c3ccsc3)[C@@H]2c2ccc(OC)cc2)cc1	none (no result: NR5A2 inv ag, SRC3 inh, NCOA1 inh, Gli-Sufu block)
CCCCCC(=O)Nc1cccc(C2=NOC3(C2)C[C@@H](C(N)=O)N(C(=O)Cc2ccc([N+](=O)[O-])cc2)C3)c1 (stereo partly drawn)	none
CC[n+]1c(/C=C/c2c[nH]c3ccccc23)ccc2cc(C)ccc21	COUP-TFII inh 38, Gli-Sufu block 90 (no result: NR5A2 inv ag, SRC3 inh, NCOA1 inh) | Gal4-VP16 ctr inactive | COUP-TFII conf 52
COc1ccc(S(=O)(=O)/N=C2\C=C(Nc3ccc(O)cc3)C(=O)c3ccccc32)cc1	NR5A2 inv ag 93, SRC3 inh 88, NCOA1 inh 89, COUP-TFII inh 71, Gli-Sufu block 95, SRC2 inh 74 | Gal4-VP16 ctr 83 | COUP-TFII conf 92
COc1ccc(CCNc2ccc(N3C(=O)CC(C)C3=O)cc2[N+](=O)[O-])cc1OC (stereo not drawn)	COUP-TFII inh 55 | Gal4-VP16 ctr inactive | COUP-TFII conf inactive
Cc1ccc(S(=O)(=O)N2CCCCC2)cc1NC(=O)c1ccc2c(=O)n3c(nc2c1)CCCCC3	COUP-TFII inh 43 (no result: NR5A2 inv ag, SRC3 inh, NCOA1 inh, Gli-Sufu block) | Gal4-VP16 ctr inactive | COUP-TFII conf inactive
CCCCOCCCNC(=O)C[C@@H]1C(=O)N(Cc2ccc(OC)cc2)C2=CCN(C(=O)OC(C)(C)C)C[C@]21C(=O)OCC	none (no result: NR5A2 inv ag, SRC3 inh, NCOA1 inh, Gli-Sufu block)
Cc1ccc(Oc2ccc(OCC(=O)Nc3ccncc3)cc2)cc1	COUP-TFII inh 72 (no result: Gli-Sufu block) | Gal4-VP16 ctr 19 | COUP-TFII conf 74
CCOC(=O)[C@]12CCCC3=C1N(CCC3)C(=O)[C@@H](CC(=O)NCc1ccc(C)o1)C2	none (no result: NR5A2 inv ag, SRC3 inh, NCOA1 inh, Gli-Sufu block)
CCN(CC)C(=O)c1ccc(C(CCOC(=O)Oc2ccccc2)c2ccc(OC)cc2)cc1 (stereo not drawn)	none (no result: NR5A2 inv ag, SRC3 inh, NCOA1 inh, Gli-Sufu block)
CCCCCCCCn1c2c(c(=N)c3ccccc31)CCC2	NR5A2 inv ag 84, SRC3 inh 78, COUP-TFII inh 90, Gli-Sufu block 91 | Gal4-VP16 ctr 13 | COUP-TFII conf 73
COc1ccc(Cl)c(-c2cc(C(=O)Nc3ccc(C)c(NS(C)(=O)=O)c3)[nH]n2)c1	none (no result: Gli-Sufu block)
Cc1ccc2cc(F)c(F)c(F)c2n1	none (no result: Gli-Sufu block)
O=C(NC1CCCCN(Cc2cccc(Cl)c2)C1=O)c1ccc(F)cc1 (stereo not drawn)	none (no result: NR5A2 inv ag, SRC3 inh, NCOA1 inh, Gli-Sufu block)
CC(C)(C)c1ccc(C(=O)Nc2ccc(CC(=O)O)cc2)o1	COUP-TFII inh 95, SRC2 inh 87 | Gal4-VP16 ctr 84 | COUP-TFII conf 91
CCN(CC)S(=O)(=O)c1ccc(/C=C/C(=O)Nc2ccc(F)cc2F)cc1	COUP-TFII inh 50 | Gal4-VP16 ctr inactive | COUP-TFII conf inactive
O=C(NC1CCCCN(Cc2cccc(C(F)(F)F)c2)C1=O)c1ccc(COc2ccccc2)cc1 (stereo not drawn)	COUP-TFII inh 66 (no result: NR5A2 inv ag, SRC3 inh, NCOA1 inh, Gli-Sufu block) | Gal4-VP16 ctr inactive | COUP-TFII conf 62
CCc1ccc(NC(=O)c2ccc(F)c(S(=O)(=O)NCC3COc4ccccc4O3)c2)cc1 (stereo not drawn)	COUP-TFII inh 38 | Gal4-VP16 ctr inactive | COUP-TFII conf inactive
O=C(Nc1ccccc1)Nc1ccccc1NS(=O)(=O)c1cccs1	none
COc1cc(C(=O)N(C)CCOc2ccccc2)ccc1OCC(=O)Nc1cccc(C(F)(F)F)c1	COUP-TFII inh 57 | Gal4-VP16 ctr inactive | COUP-TFII conf inactive
Cc1nn(CCC(=O)NNC(=O)NCc2ccccc2)c(C)c1[N+](=O)[O-]	none (no result: NR5A2 inv ag, SRC3 inh, NCOA1 inh, Gli-Sufu block)
C[C@H]1[C@@H](OC(=O)NCc2ccccc2)CC[C@@]23CCCN2C(=O)CCC[C@@H]13	none (no result: NR5A2 inv ag, SRC3 inh, NCOA1 inh, Gli-Sufu block, SRC2 inh)
CCOC(=O)CN1C(=O)C(C)(C)Oc2ccc(C(=O)Nc3ccccc3OC)cc21	none
O=C(OCc1cn(Cc2ccc(F)cc2)nn1)N1CCOCC1	none (no result: NR5A2 inv ag, SRC3 inh, NCOA1 inh, Gli-Sufu block)
CCC(NC(=O)c1cccc2c1C(=O)N(Cc1cccnc1)C2)c1ccccc1 (stereo not drawn)	none (no result: NR5A2 inv ag, SRC3 inh, NCOA1 inh, Gli-Sufu block)
C(=N\Nc1nc2ccccc2s1)/c1ccccn1	COUP-TFII inh 63, Gli-Sufu block 75, SRC2 inh 69 (no result: NR5A2 inv ag, SRC3 inh, NCOA1 inh) | Gal4-VP16 ctr 70 | COUP-TFII conf 80
COC(=O)C1CN(Cc2cn(Cc3ccc(Cl)cc3)nn2)CCS(=O)(=O)N1Cc1ccc(OC)cc1 (stereo not drawn)	none (no result: NR5A2 inv ag, SRC3 inh, NCOA1 inh, Gli-Sufu block)
CCC(C(=O)Nc1ccccc1N1CCCC1)c1ccccc1Cl (stereo not drawn)	none (no result: NR5A2 inv ag, SRC3 inh, NCOA1 inh, Gli-Sufu block)
Cc1ccc(S(=O)(=O)N(C)Cc2ccc(C(=O)N/N=C/c3ccc(OC(F)F)cc3OC(F)F)cc2)cc1	COUP-TFII inh 70 | Gal4-VP16 ctr inactive | COUP-TFII conf 74
O=C1/C(=C\c2ccccc2)CN(C(=O)CCN2CCCCC2)C/C1=C/c1ccccc1	NR5A2 inv ag 74, COUP-TFII inh 63 | Gal4-VP16 ctr 64 | COUP-TFII conf 63
CCCCNC(=O)C[C@H]1C[C@@]2(C(=O)OC)C(=C[C@H](C(C)C)O[C@@H]2C2CC2)N(CCC2=CCCCC2)C1=O	none (no result: NR5A2 inv ag, SRC3 inh, NCOA1 inh, Gli-Sufu block)
COc1ccc(-c2coc3c(C(=O)NCC4CCOCC4)cccc23)c(C)c1	COUP-TFII inh 42 (no result: Gli-Sufu block) | Gal4-VP16 ctr inactive | COUP-TFII conf inactive
O=C(Nc1ccc(Oc2ccccc2)cc1)c1ccc2sc([C@H]3C[C@H](O)[C@@H](CO)O3)nc2c1	COUP-TFII inh 73.8 (no result: Gli-Sufu block) | Gal4-VP16 ctr inactive | COUP-TFII conf 46.0
S=C(Nc1cc(Cl)cc(Cl)c1)NC(c1ccccc1)c1ccccc1	COUP-TFII inh 57 (no result: NR5A2 inv ag, SRC3 inh, NCOA1 inh, Gli-Sufu block, SRC2 inh) | Gal4-VP16 ctr inactive | COUP-TFII conf inactive
COc1ccc(-n2c(SCc3ccc([N+](=O)[O-])cc3)nnc2-c2ccco2)cc1	none (no result: NR5A2 inv ag, SRC3 inh, NCOA1 inh, Gli-Sufu block)
Cc1ccc(NC(=O)CN2CCN(c3nc(-c4ccccc4)cs3)CC2)cc1C	none (no result: NR5A2 inv ag, SRC3 inh, NCOA1 inh, Gli-Sufu block)
COc1ccc(CNC(=O)c2cccc3c(-c4cnn(C)c4)coc23)cc1OC	COUP-TFII inh 62 (no result: Gli-Sufu block) | Gal4-VP16 ctr inactive | COUP-TFII conf 40
Cc1ccc(NC(=O)c2cnc(N3CCN(c4ccccn4)CC3)c3ccccc23)c(Br)c1	COUP-TFII inh 38.3 | Gal4-VP16 ctr inactive | COUP-TFII conf 39.2
O=C(NCc1cccnc1)/C(=C\c1ccc(-c2ccc(Br)cc2)o1)S(=O)(=O)c1ccccc1	SRC3 inh 83.8, COUP-TFII inh 55.9 | Gal4-VP16 ctr 43.9 | COUP-TFII conf 48.4
N#C/C(=C\c1ccc(-c2ccc(F)cc2)o1)C(=O)Nc1nc(-c2cccs2)cs1	none
CCOc1ccc(CN2CCN(C(=O)c3cccc4ccccc34)CC2)cc1	COUP-TFII inh 59 | Gal4-VP16 ctr inactive | COUP-TFII conf inactive
